Bioassay records: PubChem, National Center for Advancing Translational Sciences (NCATS)
Only some compounds are listed: those with a hit (about 21% of all), similar ones and a draw of the others.
HCMV inh: human cytomegalovirus inhibition. HFF cells, HCMV-luciferase reporter, 72 h; stronger effect = lower value. activity change, negative = inhibition, % at 57.5 µM. hit rate 4.5% among 410,000; in the data active = activity change below about -60%; inconclusive = no clear call, values can overlap the other calls; inactive = above about -39%; note: % is set by controls: 0 for no effect and ±100 for the full control effect
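Two compound doses tested in HFFs infected with HCMV-luciferase, MOI 1 PFU/cell, 72 h at 37C. Lysate luminescence read with OneGlo; data normalized against buffer-only and 10uM Salinomycin inhibitor controls.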
Pf growth 48h: inhibits P. falciparum growth in the first generation, 48 h; P. falciparum luciferase growth in erythrocytes, 48 h; Potency, µM (highest dose often 28.7 µM), inactives show at the top dose activity change, negative = inhibition, actives largely listed as inhibitors; hit rate 5.9% among 310,000; note: potency is the fitted concentration of half-maximal effect; % is set by controls: 0 for no effect and ±100 for the full control effect
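Here the parasites carry a stable luciferase gene and grow inside erythrocytes in Albumax-based RPMI medium with compound for one erythrocytic cycle. Activity is scored as loss of luminescent signal.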
HCV inh: inhibitors of hepatitis C virus infection. hit rate 3.4% among 340,000. Huh7.5.1 HCVcc-Cre infection, luciferase reporter, 44 h. Potency, µM (series often up to 41.8 µM), for the others: at the highest dose activity change, negative = inhibition, usual class: inhibitors; note: potency is the fitted concentration of half-maximal effect; % is set by controls: 0 for no effect and ±100 for the full control effect
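Cells (1,000/well) were plated 4 h before compound, then infected with HCVcc-Cre virus (~0.5 moi). After 44 h further culture, infection was read as luciferase luminescence following a 15 min substrate incubation at room temperature.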
Shiga toxin inh: Shiga toxin inhibition; hit rate 9.2% among 290,000; Vero cells, Shiga toxin protein synthesis inhibition reporter; inhibition, % at 38.7 µM; in the data active = inhibition mostly above about 28%, no sharp cut-off; inactive = mostly below about 43%; note: 0% is about no effect
Pf growth 96h: P. falciparum growth inhibition at 96 hour, primary screen for plastid delayed-death inhibitors; P. falciparum luciferase reporter growth, 96 h; Potency, µM (series often up to 28.7 µM), inactives show at the highest dose activity change, negative = inhibition, most hits filed as inhibitors; hit rate 6.9% among 320,000; AID 504834; note: potency is the fitted concentration of half-maximal effect; % is set by controls: 0 for no effect and ±100 for the full control effect
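Parasite growth measured via integrated firefly luciferase reporter in P. falciparum. Infected erythrocytes at 2% hematocrit, 0.05% parasitemia final were treated 96 hours at 37 C under 5% CO2, and luminescence was read.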
Cycloheximide cs: counter-screen for Shiga toxin inhibitors: cycloheximide protein synthesis inhibition; cell reporter, cycloheximide protein synthesis inhibition counterscreen; max response, %; hit rate 12% among 300,000; in the data active = max response mostly above about 13%, no sharp cut-off; inactive = mostly below about 14%; note: read at 38.3 µM for the half of the compounds with a filed dose; 0% is about no effect
* marks the source's active call; other numbers are inactive results; [ ] = dose if it differs, or a comment. Unless noted, calls come from the whole dose curve; as a rule, active = well fitted inhibition curve with a large enough effect; inconclusive = small, poorly fitted or top-dose-only effect, or another doubt; inactive = no such curve, though single readings can be large or run the other way.

Screening C[C@H](NC(=O)c1nc[nH]c1C(=O)N1CCNCC1)C(=O)OC(C)(C)C returned HCMV inh -65.4*, Pf growth 48h 8.2%, HCV inh 23.6% and Pf growth 96h 19.4%.
For COC1CCCCC1Nc1ccc(C)c(C)c1 (stereo not drawn) the results were HCMV inh -15.9, Pf growth 48h -5.7%, HCV inh 31.3%, Shiga toxin inh 10.0, Pf growth 96h 2.08µM* and Cycloheximide cs -2.8.
For O=C(COC(=O)c1n[nH]c2ccccc12)Nc1ccc([N+](=O)[O-])cc1 the results were HCMV inh -15.2, Pf growth 48h 0.0%, HCV inh 28.4%, Shiga toxin inh 22.7*, Pf growth 96h 14.2% and Cycloheximide cs 10.5.
For O=C(CSc1nc2ccc(Nc3nc(N4CCOCC4)nc(N4CCOCC4)n3)cc2s1)Nc1ccccc1F the results were HCMV inh -96.9*, Pf growth 48h inconclusive, HCV inh inconclusive, Shiga toxin inh -2.3, Pf growth 96h 10.4µM* and Cycloheximide cs 1.3.
CCOc1cccc(C2c3[nH]c4ccccc4c3CCN2C(=O)CSc2ccccc2)c1 (stereo not drawn) was read as HCMV inh -4.0.
S=C(Nc1ccc(Cl)cc1Cl)N1CCCCC1 was read as HCMV inh -27.0, Pf growth 48h 24.7%, HCV inh 11.1%, Shiga toxin inh 52.5, Pf growth 96h inconclusive and Cycloheximide cs 17.1*.
Screening COc1ccccc1NC(=S)N(Cc1ccco1)Cc1cc2cccc(C)c2[nH]c1=O returned HCMV inh -21.1, Pf growth 48h inconclusive, HCV inh inconclusive, Shiga toxin inh -10.8, Pf growth 96h -3.5% and Cycloheximide cs -3.7.
Screening COc1ccc2cc3cc(C(=O)N4CCN(c5cccc(Cl)c5)CC4)sc3nc2c1 returned HCMV inh 3.4.
COc1cccc(C(=O)Nc2nc(-c3ccccc3)c(-c3ccccc3)o2)c1 was read as HCMV inh inconclusive, Pf growth 48h -23.6%, HCV inh inconclusive, Shiga toxin inh 13.3, Pf growth 96h -28.6% and Cycloheximide cs 10.2.
COc1ccc(C2CC(=O)C(C=NCC(C)C)=C(O)C2)cc1 (stereo not drawn) was read as HCMV inh -21.7, Pf growth 48h -19.5%, HCV inh 9.4%, Shiga toxin inh -4.1, Pf growth 96h 11.2% and Cycloheximide cs -1.6.
For CN(C)S(=O)(=O)c1cccc(NC(=O)CC23CC4CC(CC(C4)C2)C3)c1 the results were HCMV inh -16.1, Pf growth 48h 14.7µM*, HCV inh -13.7%, Shiga toxin inh 16.0, Pf growth 96h inconclusive and Cycloheximide cs 3.3.
Screening COc1ccc(-n2c(=O)c3c4c(sc3n(CC(=O)NCC3CCCO3)c2=O)CN(C(C)=O)CC4)cc1OC (stereo not drawn) returned HCMV inh -12.3.
For CCc1ccc(-c2nc(C(N)=O)c3[nH]c(=O)n(-c4ccccc4OC)c3n2)cc1 the results were HCMV inh -98.3*, HCV inh inconclusive, Shiga toxin inh -16.5, Pf growth 96h inconclusive and Cycloheximide cs -3.4.
COc1ccc(OC)c(CNC(=O)CCCn2ccc3cc(S(=O)(=O)N4CCCC4)ccc32)c1 was read as HCMV inh -37.6, Pf growth 48h inconclusive, HCV inh 10µM*, Shiga toxin inh -4.3, Pf growth 96h -16.1% and Cycloheximide cs 12.3.
CC(C)N1CCC(N2CCN(CCCc3ccccc3)CC2CCO)CC1 (stereo not drawn) was read as HCMV inh -15.9, Pf growth 48h inconclusive, HCV inh inconclusive, Shiga toxin inh 12.5, Pf growth 96h inconclusive and Cycloheximide cs -0.8.
Screening CCC1(c2ccccc2)NC(=O)N(CC(=O)NC2CCCC2)C1=O (stereo not drawn) returned HCMV inh -20.8, Pf growth 48h -24.4%, HCV inh 3.4% and Pf growth 96h 19.0%.
For O=C(Nc1cccc(Cl)c1N1CCCC1)c1ccc([N+](=O)[O-])o1 the results were HCMV inh 1.9, Pf growth 48h inconclusive, HCV inh inconclusive, Shiga toxin inh 0.9, Pf growth 96h 13.7% and Cycloheximide cs -0.5.
CC1CCN(S(=O)(=O)c2ccc3c(c2)CCN3C(=O)Nc2ccccc2Br)CC1 was read as HCMV inh -8.3.
`NC1=C(c2ccc([N+](=O)[O-])cc2)C(=O)CO1` gave HCMV inh 2.6, Pf growth 48h 2.5%, HCV inh 3.8%, Shiga toxin inh -61.9, Pf growth 96h 18.6% and Cycloheximide cs 11.8.
Screening Cc1onc(-c2ccccc2Cl)c1C(=O)Nc1nnc(-c2cccc([N+](=O)[O-])c2)s1 returned HCMV inh -38.0, Pf growth 48h inconclusive, HCV inh 3.8%, Shiga toxin inh 8.5, Pf growth 96h inconclusive and Cycloheximide cs 0.5.
`CCCN(CCC)S(=O)(=O)c1cccc(C(=O)Nc2ccc3c(c2)OCO3)c1` gave HCMV inh inconclusive, HCV inh inconclusive, Shiga toxin inh -20.2, Pf growth 96h inconclusive and Cycloheximide cs 8.6.
CCOC(=O)N1CCC(NS(=O)(=O)c2cc(Br)cc3c2N(C(=O)CC)CC3)CC1 was read as HCMV inh -105.1*, Pf growth 48h 8.28µM*, HCV inh -27.2%, Shiga toxin inh -9.6, Pf growth 96h -2.0% and Cycloheximide cs 6.2.
CN1C(=O)Cc2cc(S(=O)(=O)NCc3ccc(Cl)cc3)ccc21 was read as HCMV inh 26.3.
For CC(C)[C@H](NC(=O)c1ccccc1F)C(=O)Nc1nc2c(s1)CCCC2 the results were HCMV inh 40.5, Pf growth 48h 26.8%, HCV inh -22.9%, Shiga toxin inh 17.8, Pf growth 96h 51.6% and Cycloheximide cs 42.5*.
O=C(CN(CCO)c1ccccc1)Nc1cccc(S(=O)(=O)N2CCCC2)c1 was read as HCMV inh -12.6, Pf growth 48h -29.3%, HCV inh -9.1%, Shiga toxin inh 27.2, Pf growth 96h 13.1µM* and Cycloheximide cs 0.6.
`Cc1ccc(CSc2ccc3nnc(-c4cccnc4)n3n2)cc1` gave HCMV inh 122.9, Pf growth 48h inconclusive, HCV inh 9.0%, Shiga toxin inh -11.8, Pf growth 96h inconclusive and Cycloheximide cs -7.5.
For Cc1nn(C)c(C)c1/C=N/N=C1\CCC2C3CCc4cc(O)ccc4C3CCC12C (stereo not drawn) the results were HCMV inh inconclusive, Pf growth 48h 2.94µM*, HCV inh 13.6%, Shiga toxin inh 19.0 and Cycloheximide cs -1.9.
`Cc1ccc(C(=O)CCC2CCCC2=O)cc1` (stereo not drawn) gave HCMV inh 28.9, Pf growth 48h 96.5%, HCV inh 5.3%, Shiga toxin inh 53.2*, Pf growth 96h 87.1% and Cycloheximide cs 50.0*.
`Cn1cccc1-c1nc2ccc(NC(=O)c3cccs3)cc2[nH]1` gave HCMV inh 9.6, Pf growth 48h 1.5%, HCV inh inconclusive, Shiga toxin inh 61.7, Pf growth 96h 11.7µM* and Cycloheximide cs 26.1*.
For CCSc1cc(C)nc2c(-c3ccccc3)c(C)nn12 the results were HCMV inh -26.8, HCV inh inconclusive, Shiga toxin inh -1.8, Pf growth 96h inconclusive and Cycloheximide cs 9.9.
For COC(=O)c1ccc(-c2ccc(/C=N/NC(=O)Cc3nnc(N)s3)o2)cc1 the results were HCMV inh 20.1, Pf growth 48h 59.9%, HCV inh -4.7%, Shiga toxin inh 39.5, Pf growth 96h 128.0% and Cycloheximide cs 24.3*.
`COc1ccc(NC(=O)CCn2cc(C)c3ccccc32)cc1` gave Pf growth 48h -2.7%, HCV inh -29.7%, Shiga toxin inh 56.1*, Pf growth 96h -10.2% and Cycloheximide cs 48.3*.
